According to the supplement of paper PMC9262897, “Low-cost anti-mycobacterial drug discovery using engineered E. coli” (Nature Communications, 2022):
± gives the standard deviation of the averaged measurements.

System: E. coli TESEC Mtb Alr
Assay: growth (OD600 after 10 h); higher = more growth (less inhibition)
Details: compound 0.1 mM
Protocol: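 TESEC Mtb Alr E. coli, or the Alr+ wild-type control, in 384-well plates with Prestwick library compounds at 0.1 mM and 1% DMSO, across arabinose induction levels of 1E3 to 1E7 nM. Growth is read as OD600 after 10 h at 37 °C in triplicate biological replicates.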

[1] = arabinose 1000 nM, raw OD600 reference: median of DMSO wells 0.294, cell-free background 0.041
[2] = arabinose 10000 nM, raw OD600 reference: median of DMSO wells 0.264, cell-free background 0.041
[3] = arabinose 100000 nM, raw OD600 reference: median of DMSO wells 0.201, cell-free background 0.041
[4] = arabinose 1000000 nM, raw OD600 reference: median of DMSO wells 0.193, cell-free background 0.041
[5] = arabinose 10000000 nM, raw OD600 reference: median of DMSO wells 0.146, cell-free background 0.041

SMILES | growth [1] | growth [2] | growth [3] | growth [4] | growth [5]
Cc1cnc(C(=O)NCCc2ccc(S(=O)(=O)NC(=O)NC3CCCCC3)cc2)cn1 [Glipizide] | 0.289 ± 0.0034 | 0.263 ± 0.0066 | 0.193 ± 0.019 | 0.183 ± 0.0084 | 0.141 ± 0.0039
O=C1CN2Cc3c(ccc(Cl)c3Cl)N=C2N1 [Anagrelide] | 0.2815 ± 0.0021 | 0.281 ± 0.0097 | 0.191 ± 0.0049 | 0.209 ± 0.011 | 0.142 ± 0.005
CCOC(=O)c1ccc(OC(=O)CCCCCNC(=N)N)cc1 [Gabexate mesilate] | 0.179 ± 0.0036 | 0.158 ± 0.0034 | 0.109 ± 0.0039 | 0.0891 ± 0.0033 | 0.14 ± 0.0019
O=C(NCCNCC(O)COc1ccc(O)cc1)N1CCOCC1 (stereo not given) [Xamoterol hemifumarate] | 0.303 ± 0.014 | 0.272 ± 0.0074 | 0.195 ± 0.022 | 0.19 ± 0.0053 | 0.138 ± 0.0031
CC(=O)[C@H]1CC[C@H]2[C@@H]3CC=C4C[C@@H](O)CC[C@]4(C)[C@H]3CC[C@]12C [Pregnenolone] | 0.235 ± 0.015 | 0.239 ± 0.016 | 0.173 ± 0.029 | 0.136 ± 0.0035 | 0.159 ± 0.0019
O=C1c2c(O)cccc2Cc2cccc(O)c21 [Anthralin] | 0.159 ± 0.018 | 0.169 ± 0.017 | 0.205 ± 0.0082 | 0.151 ± 0.0087 | 0.182 ± 0.0047
CC(C)(C)C(=O)OCOC(=O)[C@@H]1N2C(=O)[C@@H](NC(=O)[C@H](N)c3ccccc3)[C@H]2SC1(C)C [Pivampicillin] | 0.351 ± 0.0076 | 0.285 ± 0.011 | 0.298 ± 0.011 | 0.207 ± 0.02 | 0.203 ± 0.0048
Cc1cnc(C(=O)O)c[n+]1[O-] [Acipimox] | 0.304 ± 0.025 | 0.247 ± 0.0063 | 0.218 ± 0.029 | 0.1751 ± 0.0015 | 0.1397 ± 0.00085
